Experimental data taken from PubChem BioAssay (NCI).
Compounds without any hit were thinned out: in the full panel of roughly 79,000, 15% have a hit. Calls of active or inactive are those of the source. No stated cut-off is given here; in the data, active means growth inhibition above about 70%; inactive means the rest.

Key:
[1] = NCI Yeast Anticancer Drug Screen. Data for the rad50 strain (AID 155);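 further: 0% = growth of vehicle-only cultures of the same strain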; conditions: S. cerevisiae rad50 strain growth inhibition, stronger effect = higher value
Method in brief: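 Readout: growth inhibition relative to vehicle-treated cultures. Compound exposure was carried out in a genetically defined yeast strain deficient in DNA damage repair.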

[2] = NCI Yeast Anticancer Drug Screen. Data for the mec2-1 strain (AID 157); conditions: S. cerevisiae mec2-1 strain, stronger effect = higher value
Method in brief: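 Cells of the genetically defined mec2-1 yeast strain are incubated with test compound. Inhibition of growth is calculated against vehicle-treated controls.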

[3] = NCI Yeast Anticancer Drug Screen. Data for the sgs1 mgt1 strain (AID 161);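 further: 0% = growth of cultures given vehicle only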; conditions: S. cerevisiae sgs1 mgt1 strain, stronger effect = higher value
Method in brief: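 Genetically altered yeast, compound exposure, growth inhibition relative to vehicle.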

[4] = NCI Yeast Anticancer Drug Screen. Data for the cln2 rad14 strain (AID 165);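 further: 0% = growth equal to vehicle treated cultures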; conditions: S. cerevisiae cln2 rad14 strain, stronger effect = higher value
Method in brief: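 The screen exposed genetically defined yeast (cln2 rad14) to test compounds and scored growth inhibition relative to vehicle-treated controls.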

[5] = NCI Yeast Anticancer Drug Screen. Data for the bub3 strain (AID 167); conditions: S. cerevisiae bub3 mutant strain, stronger effect = higher value
Method in brief: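 Readout: yeast growth inhibition, expressed relative to vehicle-only wells. The test organism is a mutant strain from a panel with lesions in DNA repair or checkpoint genes.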

[6] = NCI Yeast Anticancer Drug Screen. Data for the mlh1 rad18 strain (AID 175); conditions: S. cerevisiae mlh1 rad18 strain growth inhibition, stronger effect = higher value
Method in brief: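 Compound-treated yeast growth, normalised to vehicle controls. Strain bears defined DNA repair mutations.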

[7] = at 5.0 µM (retest, dose inferred, filed as 0.5)
[8] = at 50.0 µM (retest, dose inferred, filed as 5.0)

Measured: growth inhibition

O=C(COC(=O)C(c1ccccc1)c1ccccc1)c1ccc(Br)cc1
inactive: [1]; [7] -2% | [1]; [8] 28% | [1]; at 50.0 µM 45.9% | [2]; [7] -1% | [2]; [8] 23% | [2]; at 50.0 µM 11% | [3]; [7] 0% | [3]; [8] 35% | [3]; at 50.0 µM -4.25% | [4]; [7] -5% | [4]; [8] 28% | [4]; at 50.0 µM 11.1% | [5]; [7] 10% | [5]; [8] 62% | [6]; [7] -1% | [6]; [8] 27% | [6]; at 50.0 µM 20.9%
active: [5]; at 50.0 µM 88%

CC(=O)N(C)c1ccc(/C=C2\C=Cc3ccccc32)cc1
inactive: [1]; [7] 9% | [1]; at 50.0 µM 41.2% | [2]; [7] 4% | [2]; at 50.0 µM 39.7% | [3]; [7] 10% | [3]; at 50.0 µM 26.3% | [4]; [7] -4% | [4]; at 50.0 µM 32.8% | [5]; [7] 7% | [6]; [7] 11% | [6]; at 50.0 µM 56.3%
active: [1]; [8] 91% | [2]; [8] 94% | [3]; [8] 93% | [4]; [8] 81% | [5]; [8] 94% | [5]; at 50.0 µM 72.2% | [6]; [8] 92%

Nc1ncnc2c1ncn2C1OCC(OCc2ccccc2)C(OCc2ccccc2)C1OCc1ccccc1 (stereo not given)
inactive: [1]; [7] 9% | [2]; [7] -25% | [3]; [7] 13% | [4]; [7] 6% | [5]; [7] 13% | [6]; [7] -4%
active: [1]; [8] 99% | [1]; at 50.0 µM 98.3% | [2]; [8] 100% | [2]; at 50.0 µM 96% | [3]; [8] 98% | [3]; at 50.0 µM 99.2% | [4]; [8] 98% | [4]; at 50.0 µM 96.8% | [5]; [8] 99% | [5]; at 50.0 µM 97.5% | [6]; [8] 99% | [6]; at 50.0 µM 98.1%

CC(C)(C)c1ccc(C(=O)n2c(=S)oc3ccc(Cl)cc32)cc1
active: [1]; [8] 85% | [2]; [8] 91% | [3]; [8] 92% | [3]; at 50.0 µM 81.8% | [4]; [8] 73% | [6]; [8] 88%
inactive: [1]; [7] 50% | [1]; at 50.0 µM 65% | [2]; [7] 44% | [2]; at 50.0 µM 61.4% | [3]; [7] 46% | [4]; [7] 39% | [4]; at 50.0 µM 39.5% | [5]; [7] 43% | [5]; [8] 64% | [5]; at 50.0 µM 59.5% | [6]; [7] 51% | [6]; at 50.0 µM 63%

Cc1ccc2nc(N/N=C/c3cccc(C)n3)cc(C)c2c1
inactive: [1]; [7] 8% | [1]; [8] 62% | [2]; [7] -2% | [2]; [8] 37% | [2]; at 50.0 µM 21.2% | [3]; [7] 6% | [4]; [7] -8% | [4]; [8] 61% | [5]; [7] -11% | [5]; [8] 57% | [6]; [7] 4% | [6]; [8] 64%
active: [1]; at 50.0 µM 89.3% | [3]; [8] 80% | [3]; at 50.0 µM 89.8% | [4]; at 50.0 µM 74.9% | [5]; at 50.0 µM 73.1% | [6]; at 50.0 µM 84.3%

O=C1c2cccc(O)c2C(=O)c2c(O)cc(CO)cc21
inactive: [1]; [7] 58% | [2]; [7] 52% | [3]; [7] 61% | [4]; [7] 23% | [5]; [7] 54%
active: [1]; [8] 92% | [1]; at 50.0 µM 87% | [2]; [8] 94% | [2]; at 50.0 µM 90.3% | [3]; [8] 93% | [3]; at 50.0 µM 90.5% | [4]; [8] 81% | [4]; at 50.0 µM 88% | [5]; [8] 91% | [5]; at 50.0 µM 89.4% | [6]; [7] 82% | [6]; [8] 97% | [6]; at 50.0 µM 90.8%

CC1=CC(C)C(C)N(CCNC(=O)Nc2ccccc2)c2ccccc21 (stereo not given)
active: [1]; at 50.0 µM 77.2% | [2]; at 50.0 µM 80.9% | [3]; [8] 71% | [3]; at 50.0 µM 80.6% | [4]; [8] 80% | [4]; at 50.0 µM 75.5% | [5]; [8] 75% | [5]; at 50.0 µM 84.2% | [6]; at 50.0 µM 70.2%
inactive: [1]; [7] 17% | [1]; [8] 51% | [2]; [7] 16% | [2]; [8] 33% | [3]; [7] 14% | [4]; [7] 22% | [5]; [7] -14% | [6]; [7] 14% | [6]; [8] 66%

CN(Cc1cnc2nc(N)nc(N)c2n1)c1ccc(C(=O)NC(CCC(=O)O)C(=O)O)cc1C(F)(F)F (stereo not given)
active: [1]; [8] 76% | [1]; at 50.0 µM 72.7% | [2]; [8] 98% | [5]; at 50.0 µM 75.5% | [6]; [8] 86%
inactive: [1]; [7] -2% | [2]; [7] 61% | [2]; at 50.0 µM 50% | [3]; [7] -12% | [3]; [8] 62% | [3]; at 50.0 µM 67.5% | [4]; [7] -16% | [4]; [8] 5% | [4]; at 50.0 µM 29% | [5]; [7] -19% | [5]; [8] 65% | [6]; [7] 0% | [6]; at 50.0 µM 56.9%

O=C(O)c1ccc2c(c1)CCCC2
inactive: [1]; [7] -154% | [1]; [8] -116% | [1]; at 50.0 µM 16.2% | [2]; [7] -55% | [2]; [8] -53% | [2]; at 50.0 µM 6.3% | [3]; [7] -66% | [3]; [8] -58% | [3]; at 50.0 µM 9.5% | [4]; [7] -60% | [4]; [8] -61% | [4]; at 50.0 µM 52% | [5]; [7] -75% | [5]; [8] -70% | [5]; at 50.0 µM -12.9% | [6]; [7] -143% | [6]; [8] -101% | [6]; at 50.0 µM 21.4%

CSC(=S)N/N=C(\C)c1ccc[nH]1
active: [1]; [8] 96% | [1]; at 50.0 µM 83.8% | [2]; [8] 96% | [2]; at 50.0 µM 90.8% | [3]; [8] 96% | [3]; at 50.0 µM 79.7% | [4]; [8] 92% | [4]; at 50.0 µM 72.6% | [5]; [8] 97% | [5]; at 50.0 µM 90.2% | [6]; [8] 77% | [6]; at 50.0 µM 85.7%
inactive: [1]; [7] -2% | [2]; [7] 0% | [3]; [7] 13% | [4]; [7] -13% | [5]; [7] 0% | [6]; [7] 2%
